CHRM1 agonist = activates human CHRM1 receptor; CHO-K1 hM1, Fluo-8 calcium fluorescence, agonist mode; 0% DMSO, 100% acetylcholine EC100; activation, % at 3 µM; 360,000 compounds, 0.33% hits;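 active = activation above the run's mean compound activation plus 3 SD, cut at about 16% in these data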;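 note: peak over basal fluorescence ratio within a 140 s kinetic read after compound addition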
Target sequence (P11229 whole entry, looked up): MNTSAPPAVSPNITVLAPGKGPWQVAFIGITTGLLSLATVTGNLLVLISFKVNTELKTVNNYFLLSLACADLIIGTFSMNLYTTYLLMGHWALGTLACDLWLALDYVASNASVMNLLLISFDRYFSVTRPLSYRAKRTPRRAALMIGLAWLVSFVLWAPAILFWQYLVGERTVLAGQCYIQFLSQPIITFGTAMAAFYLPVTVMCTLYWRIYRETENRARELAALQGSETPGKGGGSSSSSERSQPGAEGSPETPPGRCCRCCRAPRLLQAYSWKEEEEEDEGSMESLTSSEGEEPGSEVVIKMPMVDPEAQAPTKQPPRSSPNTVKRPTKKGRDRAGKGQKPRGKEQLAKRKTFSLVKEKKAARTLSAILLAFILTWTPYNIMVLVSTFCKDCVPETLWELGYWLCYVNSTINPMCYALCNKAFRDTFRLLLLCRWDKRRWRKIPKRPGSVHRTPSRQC
CHO-K1 Ca antag = counter-screen for M1 antagonists: effect in parental CHO-K1 cells; ATP-induced calcium, Fluo-8 fluorescence; 360,000 compounds, 0.6% hits; inhibition, % at 3 µM;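 active = inhibition above a per-plate cutoff, the plate's mean sample inhibition plus 3 SD, cut at about 24% in these data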
M1 ag parental = nonselective activator or artifact in parental CHO-K1 cells; Fluo-8 calcium fluorescence; scaled to maximal ATP response, vehicle zero; activation, % at 3 µM; 360,000 compounds, 0.48% hits; AID 602248; in the data active = activation above about 15%;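 note: untransfected CHO-K1 host cells lacking M1 receptor as counterscreen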
CHO-K1 Ca PAM = counter-screen for M1 PAMs: effect in parental CHO-K1 cells; 360,000 compounds, 0.02% hits; AID 602247; activation, % at 3 µM; ATP EC20, Fluo-8 calcium fluorescence; 0% at ATP EC20, 100% at ATP max;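 active = activation above the run cutoff, the mean activation of all test compounds plus 3 SD, cut at about 40% in these data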;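 note: peak over basal fluorescence ratio in a 140 s read after ATP addition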
CHRM1 PAM = positive allosteric modulators of human M1 muscarinic receptor; P11229; CHO-K1 hM1, Fluo-8 calcium fluorescence, ACh EC20; 0% = ACh EC20, 100% = maximal ACh; activation, % at 3 µM; 360,000 compounds, 0.088% hits; AID 588819; in the data active = activation above about 19%, passing the limit was not always enough
CHRM1 antagonist = antagonists of human M1 muscarinic receptor | CHO-K1 hM1, Fluo-8 calcium fluorescence, ACh EC80 antagonist | AID 588852 | 360,000 compounds, 1.3% hits | P11229 | inhibition, % at 3 µM;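 active = percent inhibition above its own plate's cutoff, namely the mean of that plate's compound wells plus 3 SD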;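 note: peak over basal fluorescence ratio during 140 s after agonist addition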
Numbers stand for hits. This is a sample that favours compounds with a hit; in the whole collection about 2.4% have one here.

What do the screens show for `OCC[C@H]1C[C@H](O)[C@@H](O)[C@@]2(CCCO2)O1`?
CHRM1 agonist: inactive; CHO-K1 Ca antag: inactive; M1 ag parental: inactive; CHO-K1 Ca PAM: inactive; CHRM1 PAM: inactive; CHRM1 antagonist: inactive

Results for COCCn1c(C)cc(C(=O)COC(=O)C2CC(=O)N(CCc3ccc(OC)c(OC)c3)C2)c1C (stereo unspecified) ?
CHRM1 agonist: inactive; CHO-K1 Ca antag: inactive; M1 ag parental: inactive; CHO-K1 Ca PAM: inactive; CHRM1 PAM: inactive; CHRM1 antagonist: inactive

How did Cc1ccc(S(=O)(=O)N2CCCCC2)cc1C(=O)OC1CCCCC1=O (stereo unspecified) do in these assays?
CHRM1 agonist: inactive; CHO-K1 Ca antag: inactive; M1 ag parental: inactive; CHO-K1 Ca PAM: inactive; CHRM1 PAM: inactive; CHRM1 antagonist: inactive

How did COc1ccc(NC(=O)C2CCCCN2S(=O)(=O)c2ccc(F)cc2)c(OC)c1 (stereo unspecified) do in these assays?
CHRM1 agonist: inactive; CHO-K1 Ca antag: 27.4; M1 ag parental: inactive; CHO-K1 Ca PAM: inactive; CHRM1 PAM: inactive; CHRM1 antagonist: inactive

Results for O=C(Nc1ccc(OC(F)(F)F)cc1)N1CCN(c2ccnc3cc(Cl)ccc23)CC1 ?
CHRM1 agonist: inactive; CHO-K1 Ca antag: 27; M1 ag parental: inactive; CHO-K1 Ca PAM: inactive; CHRM1 PAM: inactive; CHRM1 antagonist: inactive

Results for CC(Oc1ccc(F)cc1)c1ccnc2nc(/N=C/N(C)C)nn12 (stereo unspecified) ?
CHRM1 agonist: inactive; CHO-K1 Ca antag: inactive; M1 ag parental: inactive; CHO-K1 Ca PAM: inactive; CHRM1 PAM: inactive; CHRM1 antagonist: inactive

Results for CN1CCN(Cc2nnc(-c3ccccc3)o2)CC1 ?
CHRM1 agonist: inactive; CHO-K1 Ca antag: inactive; M1 ag parental: inactive; CHO-K1 Ca PAM: inactive; CHRM1 PAM: inactive; CHRM1 antagonist: inactive

How did CCOC(=O)N1CCC(NCCNC(=O)c2ccc(F)c(F)c2)CC1 do in these assays?
CHRM1 agonist: 63.9; CHO-K1 Ca antag: inactive; M1 ag parental: inactive; CHO-K1 Ca PAM: inactive; CHRM1 PAM: inactive; CHRM1 antagonist: 74.5

Results for O=C(c1ccc(Cl)cc1)N1CCN(c2cc(=O)[nH]nc2-c2ccccc2)CC1 ?
CHRM1 agonist: inactive; CHO-K1 Ca antag: 28; M1 ag parental: inactive; CHO-K1 Ca PAM: inactive; CHRM1 PAM: inactive; CHRM1 antagonist: inactive

Results for CCc1nc(SCC(=O)c2cccs2)c2oc3ccccc3c2n1 ?
CHRM1 agonist: inactive; CHO-K1 Ca antag: 26; M1 ag parental: inactive; CHO-K1 Ca PAM: inactive; CHRM1 PAM: inactive; CHRM1 antagonist: inactive

How did COc1cccc(OC)c1C(=O)Nn1c(-c2cccc(C)c2)nc2ccccc2c1=O do in these assays?
CHRM1 agonist: inactive; CHO-K1 Ca antag: 24.1; M1 ag parental: inactive; CHO-K1 Ca PAM: inactive; CHRM1 PAM: inactive; CHRM1 antagonist: inactive

Results for CN(CC(=O)Nc1ccccc1Cl)C(=O)c1cccc(S(=O)(=O)N2CCN(c3ccccc3)CC2)c1 ?
CHRM1 agonist: inactive; CHO-K1 Ca antag: 28.3; M1 ag parental: inactive; CHO-K1 Ca PAM: inactive; CHRM1 PAM: inactive; CHRM1 antagonist: inactive

Results for COc1ccc(C(=O)C2CCCN(C(=O)c3cccc(Cl)c3F)C2)cc1OC (stereo unspecified) ?
CHRM1 agonist: inactive; CHO-K1 Ca antag: inactive; M1 ag parental: inactive; CHO-K1 Ca PAM: inactive; CHRM1 PAM: inactive; CHRM1 antagonist: inactive

Results for O=C(O)CC(C(=O)OC1CCCCC1)N1CCOCC1 (stereo unspecified) ?
CHRM1 agonist: inactive; CHO-K1 Ca antag: 31; M1 ag parental: inactive; CHO-K1 Ca PAM: inactive; CHRM1 PAM: inactive; CHRM1 antagonist: inactive

What do the screens show for `O=C(CN1C(=O)CCC1=O)Nc1nc2c(F)cc(F)cc2s1`?
CHRM1 agonist: inactive; CHO-K1 Ca antag: inactive; M1 ag parental: inactive; CHO-K1 Ca PAM: inactive; CHRM1 PAM: inactive; CHRM1 antagonist: inactive

What do the screens show for `O=[N+]([O-])c1ccccc1/C=C/CN1CCCCC1CO` (stereo unspecified)?
CHRM1 agonist: inactive; CHO-K1 Ca antag: inactive; M1 ag parental: inactive; CHO-K1 Ca PAM: inactive; CHRM1 PAM: inactive; CHRM1 antagonist: inactive

How did O=S(=O)(Nc1ccc(-c2csc(-c3ccccc3)n2)cc1)c1ccc(F)cc1 do in these assays?
CHRM1 agonist: inactive; CHO-K1 Ca antag: inactive; M1 ag parental: inactive; CHO-K1 Ca PAM: inactive; CHRM1 PAM: inactive; CHRM1 antagonist: inactive

How did COc1cc(C2c3[nH]c4ccccc4c3CC3COC(=O)N32)cc(OC)c1O (stereo unspecified) do in these assays?
CHRM1 agonist: inactive; CHO-K1 Ca antag: inactive; M1 ag parental: inactive; CHO-K1 Ca PAM: inactive; CHRM1 PAM: inactive; CHRM1 antagonist: inactive

How did CC1CCCCN1CCNC(=O)c1cc2c(-c3ccccc3F)nn(C)c2s1 (stereo unspecified) do in these assays?
CHRM1 agonist: inactive; CHO-K1 Ca antag: inactive; M1 ag parental: inactive; CHO-K1 Ca PAM: inactive; CHRM1 PAM: inactive; CHRM1 antagonist: inactive

How did O=C(COc1ccccc1)NC(=S)N1CCc2ccccc21 do in these assays?
CHRM1 agonist: inactive; CHO-K1 Ca antag: 24.2; M1 ag parental: inactive; CHO-K1 Ca PAM: inactive; CHRM1 PAM: inactive; CHRM1 antagonist: inactive

Results for CCCCn1c(N)c(N(C)C(=O)c2cc3c(s2)CCCCC3)c(=O)[nH]c1=O ?
CHRM1 agonist: inactive; CHO-K1 Ca antag: inactive; M1 ag parental: inactive; CHO-K1 Ca PAM: inactive; CHRM1 PAM: inactive; CHRM1 antagonist: inactive

How did CC(C)(C)N(NS(=O)(=O)c1ccc(F)cc1)c1ccccc1 do in these assays?
CHRM1 agonist: inactive; CHO-K1 Ca antag: inactive; M1 ag parental: inactive; CHO-K1 Ca PAM: inactive; CHRM1 PAM: inactive; CHRM1 antagonist: inactive

How did COc1cc2[nH]c3c(=O)n(N)c(=O)[nH]c3c2cc1OC do in these assays?
CHRM1 agonist: inactive; CHO-K1 Ca antag: inactive; M1 ag parental: inactive; CHO-K1 Ca PAM: inactive; CHRM1 PAM: inactive; CHRM1 antagonist: 41

Results for CCN1C(=O)/C(=C\N2CCCCCC2)SC1=S ?
CHRM1 agonist: inactive; CHO-K1 Ca antag: inactive; M1 ag parental: inactive; CHO-K1 Ca PAM: inactive; CHRM1 PAM: inactive; CHRM1 antagonist: 99

What do the screens show for `CCOc1ccccc1OCC(=O)Nc1ccc(N2CCOCC2)cc1N1CCOCC1`?
CHRM1 agonist: inactive; CHO-K1 Ca antag: inactive; M1 ag parental: inactive; CHO-K1 Ca PAM: inactive; CHRM1 PAM: inactive; CHRM1 antagonist: inactive

What do the screens show for `COc1cc(N2CCCC2)c(OC)cc1/C=C1/NC(=S)NC1=O`?
CHRM1 agonist: 53; CHO-K1 Ca antag: 35; M1 ag parental: 48; CHO-K1 Ca PAM: inactive; CHRM1 PAM: inactive; CHRM1 antagonist: inactive

Results for COC(=O)c1ccc(CN2CCN(C3CCCCC3)C(CCO)C2)cc1 (stereo unspecified) ?
CHRM1 agonist: inactive; CHO-K1 Ca antag: inactive; M1 ag parental: inactive; CHO-K1 Ca PAM: inactive; CHRM1 PAM: inactive; CHRM1 antagonist: 60.2

Bioassay records: PubChem, The Scripps Research Institute Molecular Screening Center
